# From PubChem BioAssay
# RN4220 kill = S. aureus RN4220 growth inhibition; OD600, 16 h; inhibition, % (concentration not given with the values); 330,000 compounds, 0.33% hits; AID 1259311; in the data active means inhibition above about 85%;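 further: plate controls were untreated cells for no effect and reference antibiotic for full effect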
# BJeLR viability = BJeLR cell viability loss | BJeLR (HRASV12) viability, CellTiter-Glo ATP luminescence, 48 h | inhibition, % (concentration not given with the values) | 300,000 compounds, 0.17% hits; in the data active means inhibition above about 50%
# PriA SSB inh = K. pneumoniae PriA-SSBct interaction inhibition; inhibition, % at 33 µM; AlphaScreen SSBct-PriA binding, biotinylated peptide; 430,000 compounds, 0.6% hits; in the data active means inhibition mostly above about 37%, no sharp cut-off; inactive means mostly below about 20%;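 further: plate controls were negative control peptide for no effect and reference peptide for full effect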
# MazF activator = MazEF (E. coli) toxin RNase activation; 350,000 compounds, 0.32% hits; activation, % at 20 µM; FAM/BHQ RNA-DNA oligo cleavage fluorescence, 5 h; in the data active means activation above about 50%
# Target sequence (P0AE70 whole entry, looked up): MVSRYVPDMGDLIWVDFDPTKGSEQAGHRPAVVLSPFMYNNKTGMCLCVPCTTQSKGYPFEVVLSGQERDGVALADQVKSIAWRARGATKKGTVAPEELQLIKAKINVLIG
# ugtP null kill = kills S. aureus RN4220 lacking UgtP | S. aureus RN4220 ugtP deletion, OD600 growth, 16 h | growth inhibition, % (concentration not given with the values) | 330,000 compounds, 0.54% hits | AID 1259309; in the data active means growth inhibition above about 68%;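 further: plate controls were untreated wells for no effect and antibiotic for full effect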
# The depositor's hits bear a star; x = no result given; ! = not active in a repeat. Shown are actives, neighbours in structure and some others; about 1.2% of the full set was active somewhere.
SMILES,RN4220 kill,BJeLR viability,PriA SSB inh,MazF activator,ugtP null kill
CC1CCN(c2ccc(C(=O)Nc3ccc4c(c3)OCO4)cc2[N+](=O)[O-])CC1,-9.9,6.6,39.1*,3.3,-9.8
O=C(Nc1nc(-c2ccccn2)cs1)c1ccc([N+](=O)[O-])o1,7.4,13.3,50.9*,-1.5,20.5
CNc1sc(C(=O)c2ccc(F)cc2)c(N)c1-c1nc2ccccc2s1,-0.6,-0.2,16.0,14.0,-9.3
C=C1Nc2ccccc2N(CC(=O)Nc2nc(-c3ccccn3)cs2)C1=O,x,x,57.0,x,x
Cn1cccc1/C=C1\Cc2ccccc2C1=O,9.3,5.1,-0.7,-12.1,12.0
O=C(O)c1ccccc1NS(=O)(=O)c1ccc(NN=Cc2ccccc2F)c([N+](=O)[O-])c1,5.0,x,-0.9,-34.2,91.9*
N#C/C(=C\c1ccccn1)c1nc2ccccc2s1,27.6,-3.1,-17.3,66.7*,39.6
O=C(/C=C/c1ccc(-c2cccc([N+](=O)[O-])c2)o1)N1CCOCC1,-1.2,0.2,-8.9,7.0,-10.9
COc1ccc(C=NNc2ccc(S(=O)(=O)Nc3ccccc3C(=O)O)cc2[N+](=O)[O-])c(OC)c1,20.5,x,46.4*,-14.2,77.8
COc1ccc(Nc2ccc(S(=O)(=O)N3CCCCCC3)cc2[N+](=O)[O-])cc1,1.2,14.1,45.9*,9.2,-13.0
CCCn1c(=O)c(C(=O)NNS(=O)(=O)c2ccc(Cl)cc2)c(O)c2ccccc21,99.1*,3.6,-6.3,-3.2,100.4*
CN1CCCc2cc(C(CNS(=O)(=O)c3ccc(F)cc3F)N(C)C)ccc21 (stereo unspecified),x,x,17.0,x,x
CCOc1cc2c3c(c1)C1(Nc4ccccc4S1)C(=O)N3C(C)(C)CC2C (stereo unspecified),-2.9,-13.5,39.9*,10.3,-10.7
Cc1nc(-c2ccccn2)n[nH]1,x,x,99.0*!,x,x
C[C@H](CO)N1C[C@H](C)[C@@H](CN(C)C(=O)Nc2ccccc2)Oc2ccc(NC(=O)CCN3CCOCC3)cc2C1=O,2.2,x,-7.5,-2.4,2.7
N=c1c2c(-c3ccccc3)c(-c3ccccc3)n(Cc3ccco3)c2ncn1CCCn1ccnc1,-5.5,52.4*,28.8,21.7,7.6
O=c1cc(-c2ccc(O)c(O)c2)oc2ccc3ccccc3c12,0.2,x,-9.4,-6.7,-15.8
COC(=O)[C@]1(Cc2ccccc2)N[C@H](CN(C)S(=O)(=O)c2ccc(C(C)(C)C)cc2)[C@@H]2C(=O)N(C)C(=O)[C@@H]21,2.3,x,6.9,29.0,4.7
CCCCCC[n+]1c(-c2ccccc2)csc1Nc1ccccc1,-0.2,9.7,-3.8,-4.1,88.4*
Cc1cccn2c(=O)c3cc(C(=O)NCc4ccco4)c(=N)n(CCc4ccccc4)c3nc12,0.4,x,5.9,54.0*,0.8
Clc1ccc(OCc2nc3ccccc3[nH]2)cc1,0.6,0.6,-9.3,6.5,3.2
COC(=O)Cn1c2ccc(C)cc2c2nc3ccccc3nc21,4.8,22.4,-14.9,17.3,18.0
CN(C)CCn1nnnc1SCC1=C(C(=O)O)N2C(=O)C(NC(=O)Cc3csc(N)n3)C2SC1 (stereo unspecified),100.3*,x,x,x,100.4*
COc1ccccc1N1CCN(S(=O)(=O)c2cc3c(cc2C)NC(=O)CO3)CC1,-3.3,10.2,6.8,18.7,-7.5
N=c1c[n+](N2CCOCC2)[n-]o1,x,-0.1,-29.5,352.8*,x
SMILES,RN4220 kill,BJeLR viability,PriA SSB inh,MazF activator,ugtP null kill
COCCCN1C(=O)CC(Nc2ccc(OC)cc2)C1=O (stereo unspecified),x,x,5.0,x,x
CCOC(=O)CSc1n[nH]c(NC(=O)c2cccc(C)c2)n1,1.7,1.5,-9.2,-7.1,2.0
O=C(Nc1nc(-c2ccccn2)cs1)c1ccc(Oc2ccc(C(=O)Nc3nc(-c4ccccn4)cs3)cc2)cc1,x,x,24.7,x,x
Cc1cc(C(F)F)nn1CC(=O)NC1C(=O)N2C(C(=O)O)=C(CSc3nnnn3C)CSC12 (stereo unspecified),99.8*,3.4,-2.0,3.0,99.6*
O=c1oc(/C=C/c2ccc([N+](=O)[O-])s2)nc2ccccc12,3.9,25.1,-8.2,183.0*,13.4
COc1ccc(C)cc1Nc1n[n+](-c2ccccc2)c(-c2ccc(NC(C)=O)cc2)s1,5.6,-1.8,47.1*,-6.6,-8.1
COc1cc(C=NO)cc(Br)c1OCc1cccc(Cl)c1,-1.7,x,-26.5,x,76.1
O=C(CSc1nnc(SCc2ccc(Cl)cc2)s1)NN=Cc1ccc(Cl)cc1Cl,-12.9,x,2.7,x,-0.3
Cc1cc(C)c(C)c(S(=O)(=O)N2CCC(C(=O)N3CC(C)CC(C)C3)CC2)c1C (stereo unspecified),1.3,-5.9,-4.8,2.3,-4.7
Cc1ccc(NC(=O)CSc2nccn2Cc2ccco2)cc1,2.7,-12.8,-4.5,-3.9,6.3
O=C(c1cc([N+](=O)[O-])ccc1N1CCOCC1)N1CCN(c2ccccc2)CC1,x,56.2*,x,x,x
OCCN(Cc1cccnc1)Cc1ccccn1,x,x,41.9*,-14.2,x
CCc1ccc(Nc2n[n+](-c3ccccc3)c(-c3ccc(SC)cc3)s2)cc1,0.1,5.4,66.2*,-15.0,-14.4
COCCN(CCOC)C(=O)c1ccc(NS(=O)(=O)c2ccc3c(c2)OCCO3)cc1,1.4,1.9,-5.5,6.1,0.3
OCCC1CN(Cc2cccc3nccnc23)CCN1Cc1ccc(F)c(F)c1 (stereo unspecified),3.3,12.6,8.6,-5.9,7.5
CCN(Cc1cn2cccnc2n1)C1CCCCC1,3.6,6.9,13.2,-1.9,4.2
CC12CC(NC(=O)N1c1cccc(C(=O)Nc3ncn[nH]3)c1)c1ccccc1O2 (stereo unspecified),2.5,-1.7,8.9,59.3*,2.7
COc1ccc(C)cc1Nc1n[n+](-c2ccccc2)c(-c2ccc(SC)cc2)s1,2.5,6.5,2.8,6.3,4.1
COc1cc(Br)cc2cc(C(=O)Oc3cccc4cccnc34)c(=O)oc12,x,x,89.0*,x,x
Cc1ccc(C(C)C)c(OCc2nn(CC(=O)c3ccc(Cl)cc3)c3[n+]2CCCCC3)c1,100.5*,-8.2,14.1,11.1,99.4*
O=C(Cn1nc(S(=O)(=O)c2ccccc2)ccc1=O)NC[C@H]1CCCO1,x,x,3.0,x,x
COc1cc(SSc2cc(OC)cc([N+](=O)[O-])c2N)c(N)c([N+](=O)[O-])c1,37.8,0.3,-1.3,14.6,87.4*
O=C(Nc1ccc(F)cc1F)Nc1csc2ccccc12,-3.2,10.2,-14.4,2.7,-45.0
COc1ccc(N2CCN(C(=O)c3ccc4c(c3)NC(=O)C(CSCc3c(F)cccc3Cl)N4)CC2)cc1 (stereo unspecified),x,-2.6,x,x,x
COc1ccc(NC(=O)C(c2cc3c(cc2[N+](=O)[O-])OCO3)N(C)c2ccccc2)cc1 (stereo unspecified),x,-4.1,39.1*,-7.5,x
CC1CCc2c(sc3c2C(=O)NC(c2ccccn2)N3)C1 (stereo unspecified),x,x,66.7*,x,x
COc1ccc(-c2n(CC(=O)OC3CC(C)CCC3C(C)C)c3ccccc3[n+]2C)cc1 (stereo unspecified),100.6*,11.8,3.0,12.3,100.5*
Cc1cccc(NC2=Nc3ccccc3N3C2=Nc2c(c(C)nn2-c2ccccc2)C3c2ccc(O)c(O)c2)c1 (stereo unspecified),47.1,6.1,-35.0,-7.4,97.4*
